According to the supplement of paper PMC10338343:
± gives the standard deviation.

Each sequence was assayed on EfPiwi piRISC loaded with L1MC piRNA (26 nt) (assay: pre-steady-state target cleavage rate (min^-1); auxiliary factor: 500 nM Ephydatia muelleri Gtsf1; guide: L1MC piRNA 5'p-UAACUAAAUACUAUGCAAGCUGUAGG; MIWI and MILI are mouse PIWI proteins and EfPiwi is from a freshwater sponge; tags in brackets are library labels; higher = faster piRNA-guided slicing of the target).
Protocol: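 Cleave-'n-Seq: a library of target RNAs (target site in constant flanks) at […] was incubated with 1 nM active freshwater sponge Ephydatia fluviatilis Piwi piRISC (synthetic 5'-monophosphorylated piRNA guide) with or without 500 nM EmGtsf1 at 33 °C for 1 min to 16 h. Uncleaved targets were sequenced and the pooled three trials fitted to a burst-and-steady-state model to give the pre-steady-state cleavage rate (min^-1). Sequence is the target site only. Fits with R² ≤ 0 are excluded.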

Sequence	pre-steady-state target cleavage rate
UCCUCCUACAGCUUGCAUAGUAUUUAGUUC [g2:g26:cont:t1C]	0.146 ± 0.035
UCCUCCUACAGCUUGCAUAGUAUUUAGUAA	0.0113 ± 0.005
UCCUGGAACAGCAAGCAUAGUAUUUAGAAA	0.00309 ± 0.002
UCCUCCUACAGCUUGCACAGUAUUUAGUUA	0.0475 ± 0.013
UCCUGCUACAGCUUGCAUAUUAUUUAGUUA	0.0119 ± 0.0034
UCCUCCUACAGUCUUGCAUAGUAUUUAGUUA	0.0171 ± 0.006
UCCUGCUACAGGUUGCAUAGUUUUUAGUUA	0.00998 ± 0.0028
UCCUGGAACAGCUAGCAUAGUAAUUAGUUA	0.0062 ± 0.0028
UCCUGCUACUGCUUGCAUUGUAUUUAGUUA	0.00835 ± 0.0023
UCCUGGAUGUCGUCUGCAUAGUAUUUAGUUA	0.00907 ± 0.0032
UCCUGCUACAGCUUGCAUAGUAUUUUGAAA	0.0045 ± 0.0018
UCCUGGAACUGCUUCCAUAGUAUUUAGUUA	0.00266 ± 0.0013
UCCUGGAACAGCCUGCAUAGUAUUUAGUUA	0.0144 ± 0.0045
UCCUGGUACAGCUUGCAUAGUAUAUUAGUUA	0.00489 ± 0.0026
UCCUCCUUACAGCUUGCAUAGUAUUUAGUUA	0.117 ± 0.03
UCCUGGAUGAGCUUGCAUAGUACUUAGUUA	0.0106 ± 0.0037
UCCUGGAACAAGCUUGCAUAGUAUUUAGUUA	0.0156 ± 0.0043
UCCUGGAUCAGCUUGCAUGGUAUUUAGUUA	0.0193 ± 0.0038
UCCUCCUACAGCUUGCAUAGUAAUAAGUUA	0.0073 ± 0.004
UCCUGGAACAGCUUGCAUAGUAUUAUAGUUA	0.0399 ± 0.015

Sequence	pre-steady-state target cleavage rate
UCCUCCUACAGCUUGCAUAGUAUUGUAGUUA	0.0032 ± 0.0012
UCCUGCUACAGGAUGCAUAGUAUUUAGAAA	0.00248 ± 0.0014
UCCUGGAACAGCUUGCAAUGUAUUUAGUUA	0.00454 ± 0.0035
UCCUGGAUGAGCUUGCAUAUUAUUUAGUUA	0.00658 ± 0.0032
UCCUGCUACAGCUUGCUUAGUAAUUAGUUA	0.0139 ± 0.0051
UCCUGCAACACCUUGCAUAGUAUUUAGUUA	0.0123 ± 0.0034
UCCUGCUACAGCUUGCUUAGUAUUUAGUUA	0.0201 ± 0.0068
UCCUGGAUGUGCUCGCAUAGUAUUUAGUUA	0.00512 ± 0.0021
UCCUGGAUCAGCUUGCCAUAGUAUUUAGUUA	0.00658 ± 0.0025
UCCUGGAUGAGCUUGUAUAGUAUUUAGUUA	0.0538 ± 0.014
UCCUGGAUGUGCAUGCAUAGUAUUUAGAUA	0.00317 ± 0.0024
UCCUGGAUCAGCUUGCAUAGUAUUAAGAUA	0.006 ± 0.0032
UCCUCGAUCAGCUUGCAUAGUAUUUUCAAA	0.00433 ± 0.0023
UCCUGGUACAGCAUUGCAUAGUAUUUAGUUA	0.0107 ± 0.004
UCCUGGAUGUCGAAGCUUAGUAUUUACUUA	< 0.0001
UCCUGGAAUCAGCUUGCAUAGUAUUUAGUUA	0.0198 ± 0.0068
UCCUGCAACAGGUUGCAUAGUAUUUAGUUA	0.018 ± 0.0035
UCCUGGAUGAGCUUGCAUUGUAAUUAGUUA	0.00306 ± 0.0025
UCCUCCUACAGCUUGCAUAGUAUUCUAGUUA	0.00344 ± 0.0019
UCCUGGUACAGCUUGCAUAGUAUAUAGUUA	0.00533 ± 0.0027
